The results in this text go back to ChEMBL document CHEMBL4513142, “CO-ADD screening of Indiana University - Purdue University Indianapolis (USA) compounds”.

Where “and” joins values, the source holds several entries; their conditions need not be identical. Equal entries are not always repeated. Potency and affinity values are given separately.

One may read the Inhibition as the relative decrease from the control value, in per cent.

The first test relates to Staphylococcus aureus. The following applies: Concentration 32 ug.mL-1; ASSAY_TEST Inhibition of Bacterial Growth; detection method Absorption (OD600); MEDIA CAMHB; plate type 384well; NBS; CORNING #3640; time 18 hr.
`[C-]#[N+]c1ccc(C(=O)NC(CC=C)C(=O)NCCC)cc1` (stereo not given): the Inhibition stood at 14.2%.

On to `[C-]#[N+]c1ccc(C(=O)NC(Cc2ccccc2F)C(=O)NCCC)cc1` (stereo not given), for which the Inhibition was 22.89%.

On to `CCCNC(=O)C(Cc1ccccc1C)NC(=O)c1ccc(C(F)(F)F)cc1` (stereo not given), for which the Inhibition was 28.42%.

On to `[C-]#[N+]c1ccc(C(=O)NC(CC)C(=O)NCCC)cc1` (stereo not given), for which the Inhibition was 19.19%.

Turning to `[C-]#[N+]c1ccc(C(=O)NC(Cc2ccc(F)cc2)C(=O)NCCC)cc1` (stereo not given), the Inhibition is 26.08%.

As to `[C-]#[N+]c1ccc(C(=O)NC(Cc2ccc(C(F)(F)F)cc2)C(=O)NCCC)cc1` (stereo not given), the Inhibition is listed as 24.86%.

On to `CCCNC(=O)C(Cc1ccccc1)NC(=O)Cc1ccccc1` (stereo not given), for which the Inhibition worked out at 29.57%.

As to `[C-]#[N+]c1ccc(C(=O)NC(CC#C)C(=O)NCCC)cc1` (stereo not given), the Inhibition was found to be 27.84%.

For the compound `CCCNC(=O)C(Cc1ccccc1)NC(=O)c1ccc(F)cc1` (stereo not given), the Inhibition is recorded as 30.52%.

As to `CCCNC(=O)C(Cc1ccc(F)cc1)NC(=O)c1ccccc1` (stereo not given), the Inhibition stood at 25.83%.

Staying with this test, now noted: Concentration 32 ug.mL-1; ASSAY_TEST Inhibition of Bacterial Growth; detection method Absorption (OD600); MEDIA CAMHB; plate type 384well; NBS; CORNING #3640; time 18 hr, 32 ug/mL.
On to `CC(C)[C@H](NC(=O)c1cccc(C(F)(F)F)c1)C(=O)O`, for which the Inhibition was 19.09% and 11.5%.

Turning to `NC(=O)[C@H](Cc1ccccc1)NC(=O)c1cccnc1`, the Inhibition was 29.26% and 26.43%.

In the case of `NC(Cc1ccccc1F)C(=O)O.O=C(O)C(F)(F)F` (stereo not given), the Inhibition is 11.55% and 11.5%.

Consider `NC(Cc1ccc(F)cc1)C(=O)O.O=C(O)C(F)(F)F` (stereo not given), for which the Inhibition is 15.79% and -3.39%.

Consider `O=C(Cc1cccc(Br)c1)N[C@@H](Cc1ccccc1)C(=O)O`, for which the Inhibition is 8.37% and -0.37%.

With `Cc1ccc(C(=O)NC(Cc2cc(F)c(F)cc2F)C(=O)O)cc1` (stereo not given), the Inhibition was 24.46% and 19.13%.

On to `O=C(NC(CCCc1ccccc1)C(=O)O)c1cccc2ccccc12` (stereo not given), for which the Inhibition was 21.08% and 19.14%.

As to `CC(C)C[C@H](NC(=O)c1cccnc1)C(N)=O`, the Inhibition is 11.42% and -3.35%.

With `O=C(N[C@@H](Cc1ccccc1)C(=O)O)C1CCCCC1`, the Inhibition was 12.87% and 13.13%.

Regarding `NC(=O)[C@@H]1CCCN1C(=O)c1ccccn1`, the Inhibition was 30.13% and 31.7%.

As to `O=C(NC(Cc1ccc(Cl)nc1)C(=O)O)c1ccccc1` (stereo not given), the Inhibition was 22.85% and 23.42%.

Regarding `C[C@H](NC(=O)c1ccccc1Cl)C(=O)O`, the Inhibition is 13.46% and 14.36%.

For the compound `Cc1ccc(C(=O)NC(Cc2ccccc2C#N)C(=O)O)cc1` (stereo not given), the Inhibition was 24.12% and 21.1%.

Take `NC(Cc1cccc(F)c1)C(=O)O.O=C(O)C(F)(F)F` (stereo not given): the Inhibition was 11.07% and 11.98%.

As to `COc1cc(C(=O)N[C@@H](CC(C)C)C(=O)O)ccc1O`, the Inhibition is 20.35% and 19.19%.

Turning to `NC(=O)[C@H](Cc1ccccc1)NC(=O)c1c(F)c(F)c(F)c(F)c1F`, the Inhibition was 22.06% and 27.14%.

Consider `NC(Cc1ccc(F)c(F)c1)C(=O)O.O=C(O)C(F)(F)F` (stereo not given), for which the Inhibition was 14.42% and 15.4%.

As to `NC(Cc1ccccc1I)C(=O)O.O=C(O)C(F)(F)F` (stereo not given), the Inhibition is 9.99% and 15.72%.

The next test has as its system Escherichia coli. The following applies: Concentration 32 ug.mL-1; ASSAY_TEST Inhibition of Bacterial Growth; detection method Absorption (OD600); MEDIA CAMHB; plate type 384well; NBS; CORNING #3640; time 18 hr.
Turning to `[C-]#[N+]c1ccc(C(=O)NC(CC=C)C(=O)NCCC)cc1` (stereo not given), the Inhibition is 6.66%.

In the case of `[C-]#[N+]c1ccc(C(=O)NC(Cc2ccccc2F)C(=O)NCCC)cc1` (stereo not given), the Inhibition is on record as 11.79%.

For the compound `CCCNC(=O)C(Cc1ccccc1C)NC(=O)c1ccc(C(F)(F)F)cc1` (stereo not given), the Inhibition is 15.38%.

With `[C-]#[N+]c1ccc(C(=O)NC(CC)C(=O)NCCC)cc1` (stereo not given), the Inhibition is given as 3.26%.

As for `[C-]#[N+]c1ccc(C(=O)NC(Cc2ccc(F)cc2)C(=O)NCCC)cc1` (stereo not given), the Inhibition stood at 15%.

For `[C-]#[N+]c1ccc(C(=O)NC(Cc2ccc(C(F)(F)F)cc2)C(=O)NCCC)cc1` (stereo not given), the Inhibition amounted to 13.88%.

Consider `CCCNC(=O)C(Cc1ccccc1)NC(=O)Cc1ccccc1` (stereo not given), for which the Inhibition was 14.02%.

On to `[C-]#[N+]c1ccc(C(=O)NC(CC#C)C(=O)NCCC)cc1` (stereo not given), for which the Inhibition stood at 17.34%.

Regarding `CCCNC(=O)C(Cc1ccccc1)NC(=O)c1ccc(F)cc1` (stereo not given), the Inhibition came out at 11.25%.

Turning to `CCCNC(=O)C(Cc1ccc(F)cc1)NC(=O)c1ccccc1` (stereo not given), the Inhibition turned out to be 9.01%.

The same test, now with this note: Concentration 32 ug.mL-1; ASSAY_TEST Inhibition of Bacterial Growth; detection method Absorption (OD600); MEDIA CAMHB; plate type 384well; NBS; CORNING #3640; time 18 hr, 32 ug/mL.
Take `CC(C)[C@H](NC(=O)c1cccc(C(F)(F)F)c1)C(=O)O`: the Inhibition is 0.57% and -0.75%.

As to `NC(=O)[C@H](Cc1ccccc1)NC(=O)c1cccnc1`, the Inhibition is 20.31% and 18.99%.

Turning to `NC(Cc1ccccc1F)C(=O)O.O=C(O)C(F)(F)F` (stereo not given), the Inhibition was 17.44% and 15.69%.

As for `NC(Cc1ccc(F)cc1)C(=O)O.O=C(O)C(F)(F)F` (stereo not given), the Inhibition is 9.45% and 2%.

`O=C(Cc1cccc(Br)c1)N[C@@H](Cc1ccccc1)C(=O)O`: the Inhibition was 5.53% and 8.68%.

For `Cc1ccc(C(=O)NC(Cc2cc(F)c(F)cc2F)C(=O)O)cc1` (stereo not given), the Inhibition was 4.35% and 11.7%.

Consider `CC(C)C[C@H](NC(=O)c1cccnc1)C(N)=O`, for which the Inhibition was -6.61% and -6.83%.

Consider `O=C(N[C@@H](Cc1ccccc1)C(=O)O)C1CCCCC1`, for which the Inhibition was 2.23% and -1.68%.

On to `NC(=O)[C@@H]1CCCN1C(=O)c1ccccn1`, for which the Inhibition is 20.95% and 16.57%.

For `O=C(NC(Cc1ccc(Cl)nc1)C(=O)O)c1ccccc1` (stereo not given), the Inhibition was 9.12% and 5.81%.

With `C[C@H](NC(=O)c1ccccc1Cl)C(=O)O`, the Inhibition is 2.9% and -3.06%.

Take `Cc1ccc(C(=O)NC(Cc2ccccc2C#N)C(=O)O)cc1` (stereo not given): the Inhibition was 12.75% and 9.35%.

With `NC(Cc1cccc(F)c1)C(=O)O.O=C(O)C(F)(F)F` (stereo not given), the Inhibition is 9.03% and 16.34%.

With `COc1cc(C(=O)N[C@@H](CC(C)C)C(=O)O)ccc1O`, the Inhibition was 10.4% and 9.74%.

As for `NC(=O)[C@H](Cc1ccccc1)NC(=O)c1c(F)c(F)c(F)c(F)c1F`, the Inhibition is 6.54% and 12.4%.

`NC(Cc1ccc(F)c(F)c1)C(=O)O.O=C(O)C(F)(F)F` (stereo not given): the Inhibition was 15.3% and 11.55%.

As to `NC(Cc1ccccc1I)C(=O)O.O=C(O)C(F)(F)F` (stereo not given), the Inhibition was 13.12% and 15.99%.
